Measured values from PubChem BioAssay AID488864 (Broad Institute, 2010).
Potency and affinity values are given separately. Values without a mark were called inactive.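 Rule for the calls: active = ATP signal reduced by compound, with fitted active dose under ten times the top valid tested dose; inactive = the rest, compounds that increase ATP levels included.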

Test: cellular ATP toxicity in rat beta cells – cell-based, CellTiter-Glo luminescence, INS-1E, dry powder, cytotoxicity control for beta-cell cytokine protection project, dose response (AID 488864)
Settings: INS-1E rat beta cells, 48 h, no cytokines; series mostly up to 26 µM; activity change, negative = ATP decrease: at the top concentration

Structure (SMILES)	activity change, negative = ATP decrease
COc1ccc(S(=O)(=O)N(C)C[C@H]2Oc3c(NC(=O)Nc4cccc5ccccc45)cccc3C(=O)N([C@H](C)CO)C[C@H]2C)cc1	5.53%
Cc1ccc(S(=O)(=O)N(C)C[C@@H]2Oc3c(NC(=O)Nc4cccc5ccccc45)cccc3C(=O)N([C@H](C)CO)C[C@H]2C)cc1	5.66% [at 23.5 µM]
Cc1ccc(S(=O)(=O)N(C)C[C@H]2Oc3c(NC(=O)Nc4cccc5ccccc45)cccc3C(=O)N([C@@H](C)CO)C[C@@H]2C)cc1	3.34% [at 12 µM]
C[C@@H]1CN([C@@H](C)CO)C(=O)c2cccc(NC(=O)Nc3cccc4ccccc34)c2O[C@H]1CN(C)C(=O)Nc1ccccc1	-6.04% [at 23.5 µM]
C[C@@H]1CN([C@@H](C)CO)C(=O)c2cccc(NC(=O)Nc3cccc4ccccc34)c2O[C@H]1CN(C)S(=O)(=O)c1ccc(Cl)cc1	3.29%
C[C@@H]1CN([C@H](C)CO)C(=O)c2cccc(NC(=O)Nc3ccccc3)c2O[C@H]1CN(C)S(=O)(=O)c1ccc(Cl)cc1	7.7%
CNC[C@@H]1Oc2c(NC(=O)Nc3cccc4ccccc34)cccc2C(=O)N([C@@H](C)CO)C[C@H]1C	-0.69%
COc1ccc(S(=O)(=O)N(C)C[C@@H]2Oc3c(NC(=O)Nc4cccc5ccccc45)cccc3C(=O)N([C@H](C)CO)C[C@@H]2C)cc1	1.09%
COc1ccc(S(=O)(=O)N(C)C[C@@H]2Oc3c(NC(=O)Nc4cccc5ccccc45)cccc3C(=O)N([C@@H](C)CO)C[C@H]2C)cc1Cl	15.4%
COc1ccc(S(=O)(=O)N(C)C[C@@H]2Oc3c(NC(=O)c4ccc(-c5nccs5)cc4)cccc3C(=O)N([C@@H](C)CO)C[C@H]2C)cc1	-1.51%
COc1ccc(S(=O)(=O)N(C)C[C@@H]2Oc3c(NC(=O)NC4CCCCC4)cccc3C(=O)N([C@@H](C)CO)C[C@H]2C)cc1	6.92%
C[C@@H]1CN([C@@H](C)CO)C(=O)c2cccc(NC(=O)Nc3cccc4ccccc34)c2O[C@H]1CN(C)S(=O)(=O)c1cn(C)cn1	2.81%
C[C@@H]1CN([C@@H](C)CO)C(=O)c2cccc(NC(=O)Nc3cccc4ccccc34)c2O[C@H]1CN(C)S(=O)(=O)c1cccc(F)c1	5%
C[C@@H]1CN([C@@H](C)CO)C(=O)c2cccc(NC(=O)Nc3cccc4ccccc34)c2O[C@H]1CN(C)CC1CC1	0.187%
Cc1ccc(S(=O)(=O)N(C)C[C@@H]2Oc3c(NC(=O)Nc4ccccc4)cccc3C(=O)N([C@H](C)CO)C[C@H]2C)cc1	0.0817%
C[C@@H]1CN([C@@H](C)CO)C(=O)c2cccc(NC(=O)Nc3cccc4ccccc34)c2O[C@H]1CN(C)S(=O)(=O)c1ccc(F)cc1	3.33%
COc1ccc(S(=O)(=O)N(C)C[C@@H]2Oc3c(NC(=O)Nc4cccc5ccccc45)cccc3C(=O)N([C@@H](C)CO)C[C@H]2C)cc1C	12%
C[C@@H]1CN([C@@H](C)CO)C(=O)c2cccc(NC(=O)Nc3cccc4ccccc34)c2O[C@H]1CN(C)S(=O)(=O)c1ccc2c(c1)OCCCO2	7.84%
COc1ccc(S(=O)(=O)N(C)C[C@@H]2Oc3c(NC(=O)Nc4cccc5ccccc45)cccc3C(=O)N([C@@H](C)CO)C[C@H]2C)cc1F	12%
COc1ccc(NC(=O)N(C)C[C@@H]2Oc3c(NC(=O)Nc4cccc5ccccc45)cccc3C(=O)N([C@@H](C)CO)C[C@H]2C)cc1	5.19%
COc1ccc(S(=O)(=O)N(C)C[C@@H]2Oc3c(NC(=O)Nc4cccc5ccccc45)cccc3C(=O)N([C@@H](C)CO)C[C@H]2C)cc1	11.3%
C[C@@H]1CN([C@@H](C)CO)C(=O)c2cccc(NC(=O)Nc3cccc4ccccc34)c2O[C@H]1CN(C)C(=O)NC1CCCCC1	-14.9%
COc1ccc(S(=O)(=O)N(C)C[C@@H]2Oc3c(NC(=O)c4cc(C)nn4C)cccc3C(=O)N([C@@H](C)CO)C[C@H]2C)cc1	4.75%
C[C@@H]1CN([C@@H](C)CO)C(=O)c2cccc(NC(=O)Nc3cccc4ccccc34)c2O[C@H]1CN(C)S(=O)(=O)c1ccc2c(c1)OCC2	7.13%
C[C@@H]1CN([C@@H](C)CO)C(=O)c2cccc(NC(=O)Nc3cccc4ccccc34)c2O[C@H]1CN(C)S(=O)(=O)c1ccc2c(c1)oc(=O)n2C	2.94%
C[C@@H]1CN([C@@H](C)CO)C(=O)c2cccc(NC(=O)Nc3cccc4ccccc34)c2O[C@H]1CN(C)C(=O)Nc1ccc2c(c1)OCO2	-3.25%
COc1cccc(S(=O)(=O)N(C)C[C@@H]2Oc3c(NC(=O)Nc4cccc5ccccc45)cccc3C(=O)N([C@@H](C)CO)C[C@H]2C)c1	3.81%
COc1ccc(S(=O)(=O)N(C)C[C@@H]2Oc3c(NS(C)(=O)=O)cccc3C(=O)N([C@@H](C)CO)C[C@H]2C)cc1	4.08%
